From ChEMBL document CHEMBL1961873, “Compounds: GSK PKIS; Assays: Nanosyn kinase panel” (2012) come the findings set out here.

The target in test [1] is T1, Mitogen-activated protein kinase 12 (Homo sapiens) (UniProt P53778).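 Note: values are averaged p38gamma kinase inhibition readings, compounds tested at 1 µM.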
T1 sequence (whole entry): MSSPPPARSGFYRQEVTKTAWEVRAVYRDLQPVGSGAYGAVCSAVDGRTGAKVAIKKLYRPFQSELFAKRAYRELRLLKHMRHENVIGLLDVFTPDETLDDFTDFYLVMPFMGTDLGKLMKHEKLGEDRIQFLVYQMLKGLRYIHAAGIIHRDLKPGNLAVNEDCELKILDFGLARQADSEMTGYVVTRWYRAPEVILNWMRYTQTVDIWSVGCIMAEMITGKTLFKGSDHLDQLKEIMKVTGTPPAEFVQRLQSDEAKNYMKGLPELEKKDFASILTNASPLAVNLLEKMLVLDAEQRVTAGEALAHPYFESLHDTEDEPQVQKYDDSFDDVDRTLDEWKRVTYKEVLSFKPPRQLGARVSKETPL
Particulars: at 1 µM.

Test [2] addresses SRSF protein kinase 1 (Homo sapiens) (UniProt Q96SB4). The settings on record: at 0.1 µM.
The target is the same in test [3]. The settings on record: at 1 µM.
The target of test [4] is Phosphatidylinositol 4,5-bisphosphate 3-kinase catalytic subunit alpha isoform (Homo sapiens) (UniProt P42336). Particulars: at 0.1 µM.
Test [5] has the same target. Particulars: at 1 µM.
Test [6] concerns the target T2, Phosphatidylinositol 4,5-bisphosphate 3-kinase catalytic subunit delta isoform (Homo sapiens) (UniProt O00329).
T2 sequence (whole entry): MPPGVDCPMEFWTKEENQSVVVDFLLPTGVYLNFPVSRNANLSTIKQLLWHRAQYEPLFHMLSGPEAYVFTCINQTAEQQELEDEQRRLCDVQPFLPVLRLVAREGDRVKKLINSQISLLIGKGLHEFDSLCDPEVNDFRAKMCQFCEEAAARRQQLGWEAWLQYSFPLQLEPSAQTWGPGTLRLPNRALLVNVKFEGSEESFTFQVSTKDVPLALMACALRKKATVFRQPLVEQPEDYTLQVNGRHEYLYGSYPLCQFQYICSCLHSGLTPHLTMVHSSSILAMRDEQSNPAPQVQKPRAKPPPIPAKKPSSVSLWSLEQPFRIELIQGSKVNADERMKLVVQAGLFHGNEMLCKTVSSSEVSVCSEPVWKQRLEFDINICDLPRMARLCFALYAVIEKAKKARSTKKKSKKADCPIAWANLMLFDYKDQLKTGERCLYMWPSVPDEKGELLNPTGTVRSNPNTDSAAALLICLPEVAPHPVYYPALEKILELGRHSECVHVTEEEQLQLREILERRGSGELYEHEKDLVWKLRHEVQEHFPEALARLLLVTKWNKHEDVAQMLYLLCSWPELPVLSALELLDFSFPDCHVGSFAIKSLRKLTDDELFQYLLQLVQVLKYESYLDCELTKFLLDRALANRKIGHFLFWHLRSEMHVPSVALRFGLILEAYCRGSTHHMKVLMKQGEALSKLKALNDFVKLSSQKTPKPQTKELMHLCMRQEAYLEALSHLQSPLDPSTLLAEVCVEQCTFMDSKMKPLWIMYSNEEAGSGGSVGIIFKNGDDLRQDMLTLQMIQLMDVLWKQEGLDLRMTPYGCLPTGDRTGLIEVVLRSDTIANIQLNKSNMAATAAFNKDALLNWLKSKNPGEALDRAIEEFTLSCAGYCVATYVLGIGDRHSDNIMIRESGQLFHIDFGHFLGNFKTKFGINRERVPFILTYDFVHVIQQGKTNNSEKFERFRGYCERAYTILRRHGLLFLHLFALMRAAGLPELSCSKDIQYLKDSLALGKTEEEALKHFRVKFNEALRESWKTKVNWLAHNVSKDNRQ
Particulars: at 0.1 µM.

Test [7] concerns the target T2, Phosphatidylinositol 4,5-bisphosphate 3-kinase catalytic subunit delta isoform (Homo sapiens). The settings on record: at 1 µM.
Test [8] has as its target Phosphatidylinositol 4-kinase beta (Homo sapiens) (UniProt Q9UBF8). The settings on record: at 0.1 µM.
Test [9] has the same target. The settings on record: at 1 µM.
Test [10] deals with Sphingosine kinase 1 (Homo sapiens) (UniProt Q9NYA1). The settings on record: at 0.1 µM.
Test [11] has the same target. Particulars: at 1 µM.
Test [12] deals with T3, Sphingosine kinase 2 (Homo sapiens) (UniProt Q9NRA0).
T3 sequence (whole entry): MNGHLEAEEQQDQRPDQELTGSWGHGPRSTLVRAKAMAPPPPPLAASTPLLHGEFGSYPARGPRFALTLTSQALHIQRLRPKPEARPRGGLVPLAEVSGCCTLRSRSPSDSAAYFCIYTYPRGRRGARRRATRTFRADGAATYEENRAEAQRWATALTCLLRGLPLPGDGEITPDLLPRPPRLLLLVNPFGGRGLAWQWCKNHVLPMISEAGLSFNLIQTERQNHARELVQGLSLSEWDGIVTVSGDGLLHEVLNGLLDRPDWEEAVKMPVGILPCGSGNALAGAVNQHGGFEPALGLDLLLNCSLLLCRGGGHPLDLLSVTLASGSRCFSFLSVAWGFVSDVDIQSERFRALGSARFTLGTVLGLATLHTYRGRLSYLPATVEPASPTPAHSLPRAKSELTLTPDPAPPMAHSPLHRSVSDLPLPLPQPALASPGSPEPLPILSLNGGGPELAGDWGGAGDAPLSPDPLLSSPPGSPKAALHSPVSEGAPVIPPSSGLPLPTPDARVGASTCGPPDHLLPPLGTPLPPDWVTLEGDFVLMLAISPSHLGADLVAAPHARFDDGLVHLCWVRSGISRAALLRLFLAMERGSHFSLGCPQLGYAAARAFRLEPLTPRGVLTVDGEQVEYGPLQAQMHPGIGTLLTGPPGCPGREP
Particulars: at 0.1 µM.

Test [13] has as its target T3, Sphingosine kinase 2 (Homo sapiens). The settings on record: at 1 µM.
For test [14], the target named is Casein kinase II subunit alpha (Homo sapiens) (UniProt P68400). The settings on record: at 0.1 µM.
Test [15] shares this target. The settings on record: at 1 µM.
Test [16] concerns the target T4, Inhibitor of nuclear factor kappa-B kinase subunit alpha (Homo sapiens) (UniProt O15111).
T4 sequence (whole entry): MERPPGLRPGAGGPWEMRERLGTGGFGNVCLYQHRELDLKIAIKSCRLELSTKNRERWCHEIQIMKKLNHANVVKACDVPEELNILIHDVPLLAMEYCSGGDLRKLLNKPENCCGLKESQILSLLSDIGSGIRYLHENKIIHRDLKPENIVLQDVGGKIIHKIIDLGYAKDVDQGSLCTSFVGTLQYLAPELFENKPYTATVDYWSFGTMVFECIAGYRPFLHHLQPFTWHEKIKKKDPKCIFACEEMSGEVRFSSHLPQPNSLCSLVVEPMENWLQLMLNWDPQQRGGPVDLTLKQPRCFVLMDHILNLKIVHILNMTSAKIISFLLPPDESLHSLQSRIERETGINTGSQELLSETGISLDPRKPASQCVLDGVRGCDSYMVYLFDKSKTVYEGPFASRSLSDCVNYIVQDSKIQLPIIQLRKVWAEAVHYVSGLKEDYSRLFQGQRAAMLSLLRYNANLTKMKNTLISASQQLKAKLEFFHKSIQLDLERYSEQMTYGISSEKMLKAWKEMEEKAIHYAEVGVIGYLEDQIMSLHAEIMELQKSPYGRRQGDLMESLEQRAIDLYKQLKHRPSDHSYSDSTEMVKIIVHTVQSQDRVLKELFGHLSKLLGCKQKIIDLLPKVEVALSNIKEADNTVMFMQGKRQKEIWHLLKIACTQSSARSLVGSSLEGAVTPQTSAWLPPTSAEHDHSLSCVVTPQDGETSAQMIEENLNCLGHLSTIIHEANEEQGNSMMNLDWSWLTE
Particulars: at 0.1 µM.

In test [17] the target is T4, Inhibitor of nuclear factor kappa-B kinase subunit alpha (Homo sapiens). The settings on record: at 1 µM.
Test [18] addresses T5, Inhibitor of nuclear factor kappa-B kinase subunit beta (Homo sapiens) (UniProt O14920).
T5 sequence (whole entry): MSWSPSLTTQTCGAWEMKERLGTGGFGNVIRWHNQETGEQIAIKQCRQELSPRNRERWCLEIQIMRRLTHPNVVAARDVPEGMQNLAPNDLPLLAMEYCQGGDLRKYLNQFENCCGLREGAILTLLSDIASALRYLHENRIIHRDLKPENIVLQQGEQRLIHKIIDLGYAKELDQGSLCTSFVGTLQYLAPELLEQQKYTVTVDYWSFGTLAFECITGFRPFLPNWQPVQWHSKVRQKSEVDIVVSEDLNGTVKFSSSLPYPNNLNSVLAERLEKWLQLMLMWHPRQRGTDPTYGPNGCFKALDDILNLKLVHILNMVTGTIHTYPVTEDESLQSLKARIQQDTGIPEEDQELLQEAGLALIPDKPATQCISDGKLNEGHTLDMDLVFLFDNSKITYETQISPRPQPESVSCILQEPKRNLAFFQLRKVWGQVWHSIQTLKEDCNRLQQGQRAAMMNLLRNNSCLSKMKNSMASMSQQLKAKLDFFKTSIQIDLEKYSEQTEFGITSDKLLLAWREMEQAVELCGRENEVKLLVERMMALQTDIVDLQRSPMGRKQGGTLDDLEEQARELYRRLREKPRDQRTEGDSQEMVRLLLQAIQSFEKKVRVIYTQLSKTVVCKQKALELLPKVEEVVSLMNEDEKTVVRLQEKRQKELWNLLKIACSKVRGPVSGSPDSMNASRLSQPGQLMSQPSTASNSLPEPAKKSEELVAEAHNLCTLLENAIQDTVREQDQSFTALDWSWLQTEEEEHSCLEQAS
Particulars: at 0.1 µM.

Test [19] deals with T5, Inhibitor of nuclear factor kappa-B kinase subunit beta (Homo sapiens). The settings on record: at 1 µM.
The target of test [20] is T6, Inhibitor of nuclear factor kappa-B kinase subunit epsilon (Homo sapiens) (UniProt Q14164).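 Note: mean inhibition of IKKε reported, from the GSK PKIS dataset.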
T6 sequence (whole entry): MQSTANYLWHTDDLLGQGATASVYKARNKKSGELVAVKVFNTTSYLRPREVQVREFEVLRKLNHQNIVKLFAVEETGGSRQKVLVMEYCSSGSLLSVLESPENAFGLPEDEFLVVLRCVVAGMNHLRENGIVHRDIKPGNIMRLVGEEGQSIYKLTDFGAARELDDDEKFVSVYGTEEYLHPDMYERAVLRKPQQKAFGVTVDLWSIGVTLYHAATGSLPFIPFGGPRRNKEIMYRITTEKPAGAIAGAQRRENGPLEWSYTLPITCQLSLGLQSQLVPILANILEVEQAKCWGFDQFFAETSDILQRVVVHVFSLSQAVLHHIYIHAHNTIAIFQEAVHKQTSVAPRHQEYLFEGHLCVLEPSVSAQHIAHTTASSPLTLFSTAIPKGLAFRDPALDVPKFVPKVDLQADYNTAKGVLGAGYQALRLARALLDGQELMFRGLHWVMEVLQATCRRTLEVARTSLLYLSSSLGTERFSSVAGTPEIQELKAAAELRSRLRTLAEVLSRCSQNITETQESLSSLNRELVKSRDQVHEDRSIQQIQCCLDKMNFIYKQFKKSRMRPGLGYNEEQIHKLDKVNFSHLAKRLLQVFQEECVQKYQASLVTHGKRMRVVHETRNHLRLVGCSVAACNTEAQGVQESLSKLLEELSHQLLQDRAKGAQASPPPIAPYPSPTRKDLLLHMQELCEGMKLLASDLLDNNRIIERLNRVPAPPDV
The settings on record: at 0.1 µM.

Chain of Phosphatidylinositol 4,5-bisphosphate 3-kinase catalytic subunit alpha isoform (Homo sapiens) (P42336 whole entry, canonical isoform): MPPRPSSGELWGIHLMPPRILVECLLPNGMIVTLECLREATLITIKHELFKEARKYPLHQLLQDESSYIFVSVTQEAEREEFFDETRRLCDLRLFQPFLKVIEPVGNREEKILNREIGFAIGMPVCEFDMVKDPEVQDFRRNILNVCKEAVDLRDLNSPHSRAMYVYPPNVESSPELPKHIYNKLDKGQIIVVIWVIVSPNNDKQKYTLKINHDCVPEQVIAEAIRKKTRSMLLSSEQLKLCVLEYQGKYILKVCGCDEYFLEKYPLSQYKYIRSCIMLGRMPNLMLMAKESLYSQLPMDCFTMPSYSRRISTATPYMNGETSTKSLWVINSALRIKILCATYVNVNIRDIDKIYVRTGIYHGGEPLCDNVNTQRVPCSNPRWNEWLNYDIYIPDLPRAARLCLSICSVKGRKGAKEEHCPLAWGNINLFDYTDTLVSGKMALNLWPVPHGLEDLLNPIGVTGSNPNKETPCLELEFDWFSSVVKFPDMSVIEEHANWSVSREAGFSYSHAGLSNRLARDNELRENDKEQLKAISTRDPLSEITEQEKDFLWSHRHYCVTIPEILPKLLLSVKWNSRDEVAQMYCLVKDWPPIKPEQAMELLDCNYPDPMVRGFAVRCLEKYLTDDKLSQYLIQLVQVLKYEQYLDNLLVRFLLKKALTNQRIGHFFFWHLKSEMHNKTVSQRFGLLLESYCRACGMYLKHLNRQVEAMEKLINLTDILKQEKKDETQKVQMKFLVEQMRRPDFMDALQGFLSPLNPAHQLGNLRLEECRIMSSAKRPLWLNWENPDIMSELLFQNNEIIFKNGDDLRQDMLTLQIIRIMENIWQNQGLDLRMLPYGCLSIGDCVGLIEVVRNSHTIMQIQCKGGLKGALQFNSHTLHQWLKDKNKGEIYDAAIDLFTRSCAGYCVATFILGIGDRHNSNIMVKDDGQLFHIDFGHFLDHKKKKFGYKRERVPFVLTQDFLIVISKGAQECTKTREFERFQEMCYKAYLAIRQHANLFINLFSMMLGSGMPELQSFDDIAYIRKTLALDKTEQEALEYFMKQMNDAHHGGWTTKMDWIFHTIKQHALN
Chain of Phosphatidylinositol 4-kinase beta (Homo sapiens) (Q9UBF8 2-816 limits assumed): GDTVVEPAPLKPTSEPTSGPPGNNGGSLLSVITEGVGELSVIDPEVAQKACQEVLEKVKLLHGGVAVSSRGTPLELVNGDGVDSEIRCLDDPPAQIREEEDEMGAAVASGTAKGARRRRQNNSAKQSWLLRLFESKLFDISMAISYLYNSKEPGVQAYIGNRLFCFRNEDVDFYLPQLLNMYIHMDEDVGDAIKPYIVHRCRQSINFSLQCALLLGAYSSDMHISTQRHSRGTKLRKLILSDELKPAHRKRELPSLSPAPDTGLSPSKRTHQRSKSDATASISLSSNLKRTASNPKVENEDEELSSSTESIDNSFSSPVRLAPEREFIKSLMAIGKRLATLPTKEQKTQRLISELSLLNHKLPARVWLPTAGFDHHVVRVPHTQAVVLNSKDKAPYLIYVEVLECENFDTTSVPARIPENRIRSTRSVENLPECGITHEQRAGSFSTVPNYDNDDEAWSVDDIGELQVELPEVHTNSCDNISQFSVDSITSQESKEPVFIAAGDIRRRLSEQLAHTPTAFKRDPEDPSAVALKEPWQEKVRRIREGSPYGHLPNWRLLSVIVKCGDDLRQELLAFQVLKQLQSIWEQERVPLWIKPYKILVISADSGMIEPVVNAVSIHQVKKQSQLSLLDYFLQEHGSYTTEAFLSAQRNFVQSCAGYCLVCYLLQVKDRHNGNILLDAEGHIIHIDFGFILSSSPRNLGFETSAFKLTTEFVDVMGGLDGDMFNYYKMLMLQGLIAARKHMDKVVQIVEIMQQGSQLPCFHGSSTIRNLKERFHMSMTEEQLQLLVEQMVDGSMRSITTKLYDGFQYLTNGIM
Chain of SRSF protein kinase 1 (Homo sapiens) (Q96SB4 whole entry): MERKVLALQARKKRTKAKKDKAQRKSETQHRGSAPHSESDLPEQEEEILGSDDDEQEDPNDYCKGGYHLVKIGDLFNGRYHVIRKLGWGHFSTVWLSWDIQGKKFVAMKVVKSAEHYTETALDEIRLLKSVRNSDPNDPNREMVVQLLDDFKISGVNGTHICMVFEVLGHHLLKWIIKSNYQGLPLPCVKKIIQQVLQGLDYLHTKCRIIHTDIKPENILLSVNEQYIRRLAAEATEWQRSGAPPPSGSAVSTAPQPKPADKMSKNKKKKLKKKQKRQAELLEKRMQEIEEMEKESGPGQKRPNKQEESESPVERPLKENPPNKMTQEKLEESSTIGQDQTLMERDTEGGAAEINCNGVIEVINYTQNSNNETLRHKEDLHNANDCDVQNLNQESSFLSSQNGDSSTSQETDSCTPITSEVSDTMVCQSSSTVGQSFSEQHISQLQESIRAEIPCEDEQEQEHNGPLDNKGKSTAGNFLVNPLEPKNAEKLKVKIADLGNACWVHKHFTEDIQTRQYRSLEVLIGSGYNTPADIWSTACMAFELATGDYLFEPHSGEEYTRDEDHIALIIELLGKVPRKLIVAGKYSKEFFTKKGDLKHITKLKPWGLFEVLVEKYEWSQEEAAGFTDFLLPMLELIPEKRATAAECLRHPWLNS
Chain of Casein kinase II subunit alpha (Homo sapiens) (P68400 whole entry, looked up): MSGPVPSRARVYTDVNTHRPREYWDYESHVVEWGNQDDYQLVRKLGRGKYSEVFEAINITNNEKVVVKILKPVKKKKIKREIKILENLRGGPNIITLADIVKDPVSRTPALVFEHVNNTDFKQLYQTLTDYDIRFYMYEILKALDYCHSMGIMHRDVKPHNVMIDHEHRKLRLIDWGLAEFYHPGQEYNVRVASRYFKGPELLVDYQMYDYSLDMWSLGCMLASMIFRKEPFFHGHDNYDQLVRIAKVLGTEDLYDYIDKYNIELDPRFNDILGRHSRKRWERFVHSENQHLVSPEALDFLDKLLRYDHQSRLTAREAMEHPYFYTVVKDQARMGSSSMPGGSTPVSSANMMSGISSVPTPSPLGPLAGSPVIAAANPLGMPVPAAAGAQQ
Chain of Sphingosine kinase 1 (Homo sapiens) (Q9NYA1 whole entry): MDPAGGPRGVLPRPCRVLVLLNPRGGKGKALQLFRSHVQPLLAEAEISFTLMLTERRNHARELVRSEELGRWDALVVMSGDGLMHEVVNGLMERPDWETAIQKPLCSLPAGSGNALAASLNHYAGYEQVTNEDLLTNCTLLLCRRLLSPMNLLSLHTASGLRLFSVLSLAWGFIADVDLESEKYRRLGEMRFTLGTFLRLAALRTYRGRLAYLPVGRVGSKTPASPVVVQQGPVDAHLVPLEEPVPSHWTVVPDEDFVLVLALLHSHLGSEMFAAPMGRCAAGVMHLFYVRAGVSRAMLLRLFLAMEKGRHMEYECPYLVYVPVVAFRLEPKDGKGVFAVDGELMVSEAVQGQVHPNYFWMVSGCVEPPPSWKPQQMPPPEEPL

Regarding `O=C(Nc1n[nH]c2cc(-c3cc(F)ccc3F)ccc12)C1CC1`, the inhibition in test [1] was 2.66%; in test [2] it was -2.08%; in [3] it was -4.65%; in test [4] it was 1.92%; in test [5], 3.65%; in test [6], 2.22%. Moreover, the inhibition in test [7] is 4.33%; in [8] it was -2.33%; in test [9], 3.14%; in test [10], 0.01%; in [11] it was -2.44%; in [12], 2.23%. For the same compound, the inhibition in test [13] came to 0.13%; in test [14], 2.27%; in test [15], 2.39%; in test [16], 8.06%; in [17] it was 7.87%; in test [18], 4.95%. Besides, the inhibition in test [19] worked out at 5.11%; in test [20], 4.29%.
Turning to `NC(=O)c1cc(-c2ccc(F)cc2)cc(-c2ccncc2)c1N`, the inhibition in test [1] is 3.29%; in [2] it was -2.19%; in [3] it was -2.78%; in test [4], 3.84%; in test [5] it was 22.8%; in test [6], 2.48%. The inhibition in [7] is 4.83%; in [8] it was -4.18%; in test [9], -2.52%; in test [10], -2.79%; in [11] it was 4.1%; in test [12], 1.03%. In addition, the inhibition in test [13] is -1.1%; in test [14], 3.42%; in test [15], 8.62%; in test [20], 6.05%.
As to `C/C(Nc1ccc(S(N)(=O)=O)cc1)=C1/C(=O)Nc2ccccc21`, the inhibition in [1] was -1.66%; in test [2], 2.04%; in test [3] it was 1.41%; in [4] it was 0.42%; in [5], 1.42%; in test [6], 2.42%. Also, the inhibition in test [7] was 3.52%; in test [8] it was -1.12%; in test [9], -0.13%; in test [10], -1.38%; in test [11] it was 2.7%; in test [12], 0.02%. For the same compound, the inhibition is 0.53% in test [13]; -0.1% in test [14]; 7.42% in test [15]; 4.91% in test [16]; 2.59% in [17]; -0.76% in test [18]. Besides, the results for the inhibition in [19] and in test [20] were 1.17% and -2.73%, respectively.

By inhibition is commonly meant the drop in the measured response relative to a control, in per cent.
